Data on 52 compounds can be found in ChEMBL document CHEMBL3988442, “University of Dundee, Small-Polar-MMV Screening Library” (2021).

Screen size: about 48,000 compounds; about 13,000 (27%) showed an effect of 50% or more. Some of the results follow.

The test system of this test is Wolbachia pipientis. Briefly: Anti-Wolbachia Cell-Based Screen. The format is functional. Further details: scale not given: in the data most compounds retested in dose-response had high values. Conditions: 5 µM.
For `Cc1ccc(CN2C[C@H](OCC3CCN(C)CC3)[C@H]3COC[C@H]32)o1`, the “Percent Effect” value was found to be 110.9%.

Regarding `N#Cc1cc2n(n1)CCN(C(=O)CCc1c[nH]c3ccccc13)C2`, the “Percent Effect” value is recorded as -21.25%.

As for `CN(C)Cc1ccnc(NS(=O)(=O)CCc2ccccc2)c1`, the “Percent Effect” value is -12.88%. The result for `Cc1nc(C)n(CCCn2ccnc2-c2cc3n(n2)CCCNC3)n1` reads 0.4256%.

Turning to `Cc1nn(C)c(N(C)C)c1CNCc1cccc(CN(C)C)c1.Cl`, the “Percent Effect” value was 9.174%. On to `Cl.O=C(O)[C@@H]1CCCN1c1nccc(Nc2ccccc2)n1`, for which the “Percent Effect” value is on record as 110.6%. For the compound `Cc1cnc(NCc2cnn(C)c2)nc1-c1cnn(C)c1`, the “Percent Effect” value is listed as 107.4%. With `CNS(=O)(=O)Cc1ccc(CNc2cncc(-n3cccn3)n2)cc1`, the “Percent Effect” value was 3.239%. The value for `O=C(CCc1ccco1)N1CCc2[nH]nc(COc3ccccc3)c2C1` was 91.35%; that for `O=C(NC1CC1)NC(c1ccc(F)cc1)C1CC1` (configuration not stated) was -8.198%; that for `CC(NC(=O)Nc1nncs1)C(=O)NC1CCCC1` (configuration not stated) was 12.84%. With `Cc1ccc(CNCc2cccc3cccnc23)c(OC2CCOC2)c1` (configuration not stated), the “Percent Effect” value is on record as -38.45%. The result for `Cc1ccccc1C(NC(=O)Cn1cc(C2CC2)nn1)C1CC1` (configuration not stated) reads 6.908%; that for `CCN(CCO)C(=O)Nc1ccc(OCCOC)nc1`, 0.2723%; that for `CC(C)COCCCNC(=O)NCC(O)c1cccc(F)c1` (configuration not stated), 93.97%. The value for `Cc1ncsc1CN1C[C@H]2CC[C@@H]1CN(Cc1ccccc1)C2` was 1.915%; that for `O=C(CCc1nc(Cl)n[nH]1)NC1CCCN(C2Cc3ccccc3C2)C1` (configuration not stated) was -44.69%.

With `CC(C)N(Cc1ccccc1)Cc1nnsc1Cl`, the “Percent Effect” value stood at 2.332%.

Consider `Cc1noc(-c2ccc(N3CCC(C(=O)N4CCCC4)CC3)nc2)n1`, for which the “Percent Effect” value is listed as -5.391%. On to `CC(c1cccc(-c2ncc(C#N)c(N)n2)c1)N(C)C` (configuration not stated), for which the “Percent Effect” value worked out at 111.9%. The result for `Cc1nc(C)n(CC2CCCN2CC(=O)NCc2ccco2)n1` (configuration not stated) reads -10.96%; that for `Cn1nnnc1SCc1cc2c(cc1Cl)OCO2`, 119.1%. With `Cc1cnn(CC(=O)NCC2(O)CCCc3ccccc32)c1` (configuration not stated), the “Percent Effect” value was found to be -1.481%. The result for `COc1cccc(F)c1C(C)NC(=O)NCc1ccnc(C)n1` (configuration not stated) reads 15.11%; that for `CCOc1ccc(S(=O)(=O)Nc2cnc(OC)nc2OC)cc1`, -50.06%; that for `Cc1nc(CNCC2CCCN2c2cccnn2)cs1` (configuration not stated), -2.276%. With `CC(C)CC(=O)Nc1cc(C(=O)N(C)C(C)C)ccc1Cl`, the “Percent Effect” value is reported as -13.72%. Turning to `O=C(CN1CC(n2cccn2)C1)NCCc1ccc(F)cc1`, the “Percent Effect” value was found to be 97.63%. The value for `COCCN(CCOC)C(=O)c1sc(C)nc1C` was -9.667%; that for `CSc1ncc(C(=O)NCc2cc3n(n2)CCCN(CC(C)C)C3)cn1` was 10.82%. Consider `CCOCC1CN(Cc2ccco2)Cc2ccnn2C1` (configuration not stated), for which the “Percent Effect” value is on record as -17.9%.

Regarding `CN1C(=O)CC(c2ccccc2)C12CCN(c1ncccn1)CC2` (configuration not stated), the “Percent Effect” value was -22.26%.

For `O=C(c1ccc[nH]1)N1CCCC(c2cc(C(F)(F)F)[nH]n2)C1` (configuration not stated), the “Percent Effect” value was -9.471%. In the case of `Cc1cc(C(=O)NCC2SCCc3ccccc32)no1` (configuration not stated), the “Percent Effect” value was 0.5755%. The result for `CCc1noc(CN2CCCC2C(=O)OCc2ccccc2)n1` (configuration not stated) reads 6.169%; that for `Cc1cccc(CN2CCCC3(CCN(CC(=O)N(C)C)C3=O)C2)n1.O=C(O)C(F)(F)F` (configuration not stated), -13.27%; that for `Cc1nc(CN2CCCn3c(nc(Cn4ccnc4)cc3=O)C2)cs1`, 17.01%. The result for `CC(=O)Nc1nc(C(=O)NC(C)c2ccc(F)c(F)c2)cs1` (configuration not stated) reads 54.27%; that for `Cc1cccc(C2(CNC(=O)CCNS(C)(=O)=O)CCCC2)c1`, 4.767%. For the compound `Cc1c[nH]c(CN2CCCn3nc(CNS(C)(=O)=O)cc3C2)n1`, the “Percent Effect” value was found to be -1.605%.

On to `Cn1cc(CCNC(=O)N2CCCC(c3nncn3C)C2)cn1` (configuration not stated), for which the “Percent Effect” value worked out at 107%. Consider `CS(=O)(=O)N1CCCn2nc(CNc3ncccn3)cc2C1`, for which the “Percent Effect” value is reported as -7.874%. Consider `COCCN1C=NC2(CCC(C(=O)Nc3ccc(C)cc3)CC2)C1=O` (configuration not stated), for which the “Percent Effect” value was -4.018%. The result for `CCc1c(C)nc2cc(C3CCN(CCc4ccccc4)C3)nn2c1O` (configuration not stated) reads 76.13%; that for `CN(Cc1ccccc1)CC(C)(C)NC(=O)c1cnccn1`, 4.118%; that for `Cc1[nH]c2c(C)ccc(C)c2c1CC(=O)NCCCNc1cccnc1`, -12.73%. As for `NC(=O)c1cc(C2CCCN(CCc3ccccn3)C2)n[nH]1` (configuration not stated), the “Percent Effect” value is -3.119%. The result for `COCCN(Cc1ccccn1)C(=O)c1ccc(=O)n(C)c1` reads 4.944%; that for `Cc1noc(C)c1CNC(C(=O)N1CCOCC1)C(C)C` (configuration not stated), 6.768%; that for `CN(Cc1ccccc1)C(=O)CCN1CCC2(CC1)[C@H](O)C[C@@H]2O`, -5.462%. Take `Nc1ncc(-c2ccc(C(F)(F)F)cc2)c(C2CCCNC2)n1` (configuration not stated): the “Percent Effect” value worked out at 52.9%. `CCN(Cc1ccc2c(c1)OCO2)Cc1nc(C)no1`: the “Percent Effect” value is on record as 5.817%.
